Reference: the supplement of paper PMC6555819

Key:
Experiment in all cases: PBM binding z-score (relative to random genomic background probes); higher = stronger binding; sequences stand for … in GC…GCGATTGACAGCGTAGAATGAAGG
[1] = tested on: FXR:RXRa (NR concentration 270 nM, RXRa partner concentration 90 nM)
How it was run: (§1)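 Ligand-free nuclear receptor dimers were applied to custom Agilent 4×180K protein-binding microarrays whose double-stranded probes carried direct-repeat seeds, single-nucleotide variants, half-site ablations and random human genomic background sequences in 34-nt variable regions. Incubation lasted 1 h. Binding z-scores were computed against the random background probes from regression-normalized fluorescence.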

[2] = tested on: LXRa:RXRa (NR concentration 270 nM, RXRa partner concentration 90 nM)
How it was run: as §1

[3] = tested on: LXRa homodimer (NR concentration 270 nM)
How it was run: as §1

[4] = tested on: LXRb:RXRa (NR concentration 270 nM, RXRa partner concentration 90 nM)
How it was run: as §1

[5] = tested on: LXRb homodimer (NR concentration 270 nM)
How it was run: as §1

[6] = tested on: PPARa:RXRa (NR concentration 270 nM, RXRa partner concentration 90 nM)
How it was run: as §1

[7] = tested on: PPARg:RXRa (NR concentration 180 nM, RXRa partner concentration 90 nM)
How it was run: as §1

[8] = tested on: PPARg:RXRa 270nM:90nM, anti-RXR (NR concentration 270 nM, RXRa partner concentration 90 nM)
How it was run: as §1

[9] = tested on: PPARg:RXRa 30nM:10nM, anti-RXR (NR concentration 30 nM, RXRa partner concentration 10 nM)
How it was run: as §1

[10] = tested on: PPARg:RXRa 90nM:30nM, anti-RXR (NR concentration 90 nM, RXRa partner concentration 30 nM)
How it was run: as §1

[11] = tested on: PPARg:RXRa DBDmut IVT, anti-RXR (DBD mutation: RXRa K156A/R161A, NR concentration 270 nM, RXRa partner concentration 90 nM)
How it was run: as §1

[12] = tested on: PPARg:RXRa IVT, anti-PPARg (NR concentration 270 nM, RXRa partner concentration 90 nM)
How it was run: as §1

[13] = tested on: PPARg DBDmut:RXRa IVT, anti-PPARg (DBD mutation: PPARg1 K132A/R137A, NR concentration 270 nM, RXRa partner concentration 90 nM)
How it was run: as §1

[14] = tested on: PPARg DBDmut IVT, anti-PPARg (DBD mutation: PPARg1 K132A/R137A, NR concentration 270 nM)
How it was run: as §1

[15] = tested on: PPARg homodimer (NR concentration 180 nM)
How it was run: as §1

[16] = tested on: PXR:RXRa (NR concentration 270 nM, RXRa partner concentration 90 nM)
How it was run: as §1

[17] = tested on: PXR homodimer (NR concentration 270 nM)
How it was run: as §1

[18] = tested on: RARa:RXR (NR concentration 270 nM, RXRa partner concentration 90 nM)
How it was run: as §1

[19] = tested on: RARa homodimer (NR concentration 270 nM)
How it was run: as §1

[20] = tested on: RARb:RXRa (NR concentration 270 nM, RXRa partner concentration 90 nM)
How it was run: as §1

| Sequence | PBM binding z-score [1] | PBM binding z-score [2] | PBM binding z-score [3] | PBM binding z-score [4] | PBM binding z-score [5] | PBM binding z-score [6] | PBM binding z-score [7] | PBM binding z-score [8] | PBM binding z-score [9] | PBM binding z-score [10] | PBM binding z-score [11] | PBM binding z-score [12] | PBM binding z-score [13] | PBM binding z-score [14] | PBM binding z-score [15] | PBM binding z-score [16] | PBM binding z-score [17] | PBM binding z-score [18] | PBM binding z-score [19] | PBM binding z-score [20] |
| --- | --- | --- | --- | --- | --- | --- | --- | --- | --- | --- | --- | --- | --- | --- | --- | --- | --- | --- | --- | --- |
| GATACAGGGTCAGCGAGAGGCCAGAGTATGGAAA | 5.07 | 3.15 | -0.446 | 2.63 | -1.12 | 5.05 | 4.14 | 3.78 | 1.07 | 2.38 | 1.16 | 2.78 | -0.0146 | -0.645 | 2.81 | 3.7 | 0.293 | 4.49 | 0.19 | 4.26 |
| GCTGCCAGGTCAGGTTGGTCAGCTAACGGGTACG | 1.58 | 0.973 | -0.337 | 0.712 | -0.51 | 1.64 | 0.272 | 0.752 | -0.562 | 0.147 | 0.771 | 1.4 | -0.447 | -1.57 | 0.22 | 0.724 | -0.291 | 1.25 | -0.438 | 3.23 |
| ACAGACAGGTGAAGAAGGTAACTCAGGCTATCAT | 0.248 | 0.203 | -0.161 | 0.234 | -0.276 | 0.721 | 0.796 | 0.34 | 0.0156 | -0.0588 | 0.468 | 0.733 | 0.175 | 0.429 | 0.495 | 0.0318 | 0.0524 | 0.274 | 0.349 | 0.709 |
| AATAGCAGGCCAAGGGTCACTCAAGATTAGTCCG | 2.6 | 3.25 | 0.455 | 2.65 | -0.0727 | 4.75 | 8.33 | 7.83 | 6.83 | 8.23 | 2.14 | 4.27 | 0.158 | -0.162 | 1.57 | 3.26 | -0.222 | 4.09 | 0.758 | 3.54 |
| AGTATTAGTTGACTTAGGGCAACCGATACGACGC | 0.048 | 0.00134 | 0.42 | 0.0482 | 0.3 | 0.128 | 0.82 | 0.435 | 0.448 | 0.623 | -0.0999 | 0.548 | 0.229 | 1.16 | 0.56 | 0.237 | 0.692 | 0.353 | 1 | 1.12 |
| ATCGAAAGGTCGAGGTGAGCATAGAGAAAGGGAA | 4.16 | 3.42 | -0.0507 | 2.7 | 0.363 | 4.61 | 3.46 | 3.8 | 1.66 | 2.84 | 0.593 | 2.74 | 0.675 | 0.756 | 1.39 | 2.2 | -0.0822 | 3.17 | 0.169 | 4.27 |
| CGTCCAAGGACAAGGTCAGTGAAAGAGACTCGAA | 1.56 | 1.45 | -0.433 | 1.46 | -0.506 | 2.39 | 0.883 | 1.23 | -0.0239 | 0.648 | 0.434 | 0.71 | -0.797 | -1.03 | 1.03 | 1.61 | 0.632 | 2.38 | -0.259 | 3.93 |
| TCGAGTAGGTTAGTCGGGGCATCCAGCCAACATA | 0.256 | 0.187 | -0.411 | 0.296 | -1.13 | 0.822 | -0.0152 | 0.685 | 0.993 | 0.766 | 2.28 | 2.09 | -0.561 | 0.0213 | -0.139 | 0.0331 | -0.0889 | 0.263 | -0.138 | 0.628 |
| CGAGCTAGGTCAGAACAGGACAGTGAAGGATGAT | 1.62 | 0.749 | -0.308 | -0.00924 | -0.647 | 1.11 | 1.11 | 0.596 | -0.277 | 0.0129 | 1.93 | 1.04 | -1.14 | -1.15 | 0.363 | 0.798 | -0.245 | 0.682 | -0.341 | 2.89 |
| CAAACTTGGTCACAGAGGTCAAAGTCCGTGCGTA | 5.4 | 5.01 | 5.81 | 5.15 | 1.63 | 5.31 | 4.74 | 5.07 | 2.04 | 4.21 | 2.87 | 4.58 | 0.599 | 0.268 | 3.66 | 6.07 | 3.89 | 6.64 | 1.42 | 4.34 |
| CCTACTGGGCCATAAAGGTCATTGATGCCGATAA | 3.55 | 4.42 | 3.57 | 4.21 | 0.574 | 4.79 | 4.32 | 4.68 | 2.1 | 4.45 | 3.2 | 4.78 | -0.0892 | 0.0735 | 1.94 | 4.87 | 2.7 | 4.9 | 0.376 | 3.89 |
| CGAACTAGGTCAAAGACAGTGAATCTCCGCACGC | 3.64 | 2.39 | 0.268 | 1.66 | 0.166 | 4.8 | 7.47 | 6.52 | 4.4 | 6.21 | 8.07 | 8.21 | 4.15 | 2.23 | 1.24 | 1.06 | 0.0351 | 1.82 | 0.463 | 3.74 |
| ACTAGTTGGTCAGCTGCGGTCACACACAATTCGG | 0.216 | 0.737 | 1.43 | 0.671 | 0.37 | 0.527 | 0.606 | 0.528 | -0.0871 | 0.128 | 1.11 | 1.54 | 0.929 | 0.572 | 0.275 | 1.27 | 0.281 | 1.42 | 0.564 | 2.26 |
